# Source: PubChem BioAssay (Tox21)
# “And” between values parts separate entries of the source, which are not always exact repeats. Equal values may be shown once. Inconclusive results are not listed. Entries that show only a call come without a potency. Some compounds were tested as several samples or in several runs, with calls that do not always agree. The source made the active and inactive calls. Calls come from the whole dose curve; as a rule, active = well fitted curve in the direction sought with a large enough effect in the repeat runs; inconclusive = weak or mixed curves; inactive = no such curve, though single readings can be large; an effect the other way counts as inactive or inconclusive.
# What was measured:
# [1] = qHTS RealTime-Glo MT Cell Viability Assay in HepG2 cells - 40 hour (AID 1224870); note: nearly all actives have a fitted effect of over 50% in size
# How it was run: (§1)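 HepG2 cells mixed with RealTime-Glo MT reagents (NanoLuc plus cell-permeant prosubstrate) were seeded at 600 cells/well, incubated 5 h at 37 C/5% CO2, then pinned with compounds in DMSO; nonlytic luminescence tracked viability during 40 h treatment.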
# [2] = A CellTox Green Cytotoxicity Assay to monitor cytotoxicity in HEK293 cells - 40 hour (AID 1224871); note: nearly all actives have a fitted effect of over 45% in size
# How it was run: (§2)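 Dead-cell fluorescence measured kinetically: asymmetric cyanine dye, HEK293, 600 cells/well, 5 h settle, 23 nL cpd/DMSO, 37 C, reads 0–40 h every 8 h.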
# [3] = qHTS RealTime-Glo MT Cell Viability Assay in HEK293 cells - 40 hour (AID 1224874); details: RealTime-Glo luminescence; max response: stronger effect = lower value; note: nearly all actives have a fitted effect of over 50% in size; note: potency is the fitted concentration of half-maximal effect
# How it was run: (§3)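 600 HEK293 cells per well, dispensed already mixed with RealTime-Glo MT reagents. Compound dosing came 5 h later. The same wells were read for luminescence at 0, 8, 16, 24, 32 and 40 h of exposure at 37 C.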
# [4] = A CellTox Green Cytotoxicity Assay to monitor cytotoxicity in HEK293 cells - 24 hour (AID 1224875); note: series mostly up to about 77 µM; nearly all actives have a fitted effect of over 45% in size
# How it was run: as §2
# [5] = A CellTox Green Cytotoxicity Assay to monitor cytotoxicity in HepG2 cells - 16 hour (AID 1224876); note: nearly all actives have a fitted effect of over 45% in size
# How it was run: (§4)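 First, HepG2 cells (600/well) mixed with reagent were plated; second, after 5 h at 37 C they received compounds via pintool; third, fluorescence was measured at 0 h through 40 h at 8 h intervals.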
# [6] = qHTS RealTime-Glo MT Cell Viability Assay in HepG2 cells - 32 hour (AID 1224877); note: nearly all actives have a fitted effect of over 55% in size
# How it was run: (§5)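 Tox21 10K library screened in qHTS format on HepG2 cells carrying RealTime-Glo reagents. Compounds were added after a 5 h preincubation, and the luminescent signal from continuous culture was measured repeatedly during 40 h treatment.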
# [7] = A CellTox Green Cytotoxicity Assay to monitor cytotoxicity in HepG2 cells - 24 hour (AID 1224878); note: nearly all actives have a fitted effect of over 45% in size
# How it was run: as §4
# [8] = A CellTox Green Cytotoxicity Assay to monitor cytotoxicity in HepG2 cells - 40 hour (AID 1224879); note: nearly all actives have a fitted effect of over 40% in size; note: potency is the fitted concentration of half-maximal effect
# How it was run: as §4
# [9] = qHTS RealTime-Glo MT Cell Viability Assay in HEK293 cells - 0 hour (AID 1224880)
# How it was run: as §3
# [10] = A CellTox Green Cytotoxicity Assay to monitor cytotoxicity in HEK293 cells - 32 hour (AID 1224881); note: nearly all actives have a fitted effect of over 40% in size
# How it was run: as §2
# [11] = A CellTox Green Cytotoxicity Assay to monitor cytotoxicity in HepG2 cells - 0 hour (AID 1224882); note: nearly all actives have a fitted effect of over 35% in size
# How it was run: as §4
# [12] = A CellTox Green Cytotoxicity Assay to monitor cytotoxicity in HEK293 cells - 8 hour (AID 1224884); note: nearly all actives have a fitted effect of over 35% in size
# How it was run: as §2
# [13] = qHTS RealTime-Glo MT Cell Viability Assay in HepG2 cells - 16 hour (AID 1224885); note: nearly all actives have a fitted effect of over 50% in size
# How it was run: as §5
# [14] = qHTS RealTime-Glo MT Cell Viability Assay in HEK293 cells - 24 hour (AID 1224886); note: nearly all actives have a fitted effect of over 50% in size; note: potency is the fitted concentration of half-maximal effect
# How it was run: (§6)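 Luminescence generated by NanoLuc from substrate produced by living HEK293 cells served as the viability signal. Each value reflects the reading at its stated time point during continuous 40 h compound exposure at 37 C.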
# [15] = qHTS RealTime-Glo MT Cell Viability Assay in HEK293 cells - 8 hour (AID 1224887); note: nearly all actives have a fitted effect of over 50% in size; note: potency is the fitted concentration of half-maximal effect
# How it was run: as §3
# [16] = A CellTox Green Cytotoxicity Assay to monitor cytotoxicity in HEK293 cells - 16 hour (AID 1224888); note: nearly all actives have a fitted effect of over 35% in size
# How it was run: as §2
# [17] = qHTS RealTime-Glo MT Cell Viability Assay in HepG2 cells - 0 hour (AID 1224889); note: nearly all actives have a fitted effect of over 50% in size
# How it was run: as §5
# [18] = qHTS RealTime-Glo MT Cell Viability Assay in HEK293 cells - 16 hour (AID 1224872); note: nearly all actives have a fitted effect of over 50% in size; note: potency is the fitted concentration of half-maximal effect
# How it was run: as §6
# [19] = qHTS RealTime-Glo MT Cell Viability Assay in HepG2 cells - 8 hour (AID 1224873); note: nearly all actives have a fitted effect of over 55% in size
# How it was run: as §1
# [20] = A CellTox Green Cytotoxicity Assay to monitor cytotoxicity in HepG2 cells - 32 hour (AID 1224883); note: nearly all actives have a fitted effect of over 50% in size; note: potency is the fitted concentration of half-maximal effect
# How it was run: as §4
smiles,measurement,setting,value
Cc1ccc(C#N)cc1,Potency,[1],inactive
same,Potency,[2],inactive
same,max response,[3],6.96% (inactive)
same,Potency,[4],inactive
same,Potency,[5],inactive
same,Potency,[6],inactive
same,Potency,[7],inactive
same,Potency,[8],inactive
same,Potency,[9],inactive
same,Potency,[10],inactive
same,Potency,[11],inactive
same,Potency,[12],inactive
same,Potency,[13],inactive
same,Potency,[14],inactive
same,Potency,[15],inactive
same,Potency,[16],inactive
same,Potency,[17],inactive
CCCCCCOC(=O)CCCCC(=O)OCCCCCC,Potency,[2],inactive
same,Potency,[18],inactive
same,Potency,[19],inactive
same,max response,[3],7.23% (inactive)
same,Potency,[4],inactive
same,Potency,[5],inactive
same,Potency,[6],inactive
same,Potency,[7],inactive
same,Potency,[8],inactive
same,Potency,[9],inactive
same,Potency,[10],inactive
same,Potency,[11],inactive
same,Potency,[20],inactive
same,Potency,[12],inactive
same,Potency,[13],inactive
same,Potency,[14],inactive
same,Potency,[15],inactive
same,Potency,[16],inactive
same,Potency,[17],inactive
C=COCC1CCC(CO)CC1 (centres undefined),Potency,[2],inactive
same,Potency,[18],inactive
same,Potency,[19],inactive
same,max response,[3],11.5% (inactive)
same,Potency,[4],inactive
same,Potency,[5],inactive
same,Potency,[6],inactive
same,Potency,[7],inactive
same,Potency,[8],inactive
same,Potency,[9],inactive
same,Potency,[10],inactive
same,Potency,[11],inactive
same,Potency,[20],inactive
same,Potency,[12],inactive
same,Potency,[13],inactive
same,Potency,[14],inactive
same,Potency,[15],inactive
same,Potency,[16],inactive
same,Potency,[17],inactive
NC(CSCC(=O)O)C(=O)O (centres undefined),Potency,[1],inactive
same,Potency,[2],inactive
same,Potency,[19],inactive
same,max response,[3],7.24% (inactive)
same,Potency,[4],inactive
same,Potency,[5],inactive
same,Potency,[6],inactive
same,Potency,[7],inactive
same,Potency,[8],inactive
same,Potency,[11],inactive
same,Potency,[20],inactive
same,Potency,[12],inactive
same,Potency,[13],inactive
same,Potency,[14],inactive
same,Potency,[15],inactive
same,Potency,[16],inactive
same,Potency,[17],inactive
CN(C(=O)c1c(O)c2ccccc2n(C)c1=O)c1ccccc1,Potency,[1],inactive
same,Potency,[2],inactive
same,Potency,[19],inactive
same,max response,[3],9.26% (inactive)
same,Potency,[4],inactive
same,Potency,[5],inactive
same,Potency,[6],inactive
same,Potency,[8],inactive
same,Potency,[9],inactive
same,Potency,[10],inactive
same,Potency,[11],inactive
same,Potency,[20],inactive
same,Potency,[12],inactive
same,Potency,[13],inactive
same,Potency,[14],inactive
same,Potency,[15],inactive
same,Potency,[16],inactive
same,Potency,[17],inactive
OC1CCCCC1c1ccccc1 (centres undefined),Potency,[1],inactive
same,Potency,[2],inactive
same,max response,[3],3.62% (inactive)
same,Potency,[4],inactive
same,Potency,[5],inactive
same,Potency,[6],inactive
same,Potency,[7],inactive
same,Potency,[8],inactive
same,Potency,[9],inactive
same,Potency,[11],inactive
same,Potency,[20],inactive
same,Potency,[12],inactive
same,Potency,[13],inactive
same,Potency,[14],inactive
same,Potency,[15],inactive
same,Potency,[16],inactive
same,Potency,[17],inactive
CC(C)(O)C(=O)c1ccccc1,Potency,[1],inactive
same,Potency,[2],inactive
same,Potency,[19],inactive
same,Potency,[4],inactive
same,Potency,[5],inactive
same,Potency,[6],inactive
same,Potency,[8],inactive
same,Potency,[9],inactive
same,Potency,[11],inactive
same,Potency,[12],inactive
same,Potency,[13],inactive
same,Potency,[14],inactive
same,Potency,[15],inactive
same,Potency,[16],inactive
same,Potency,[17],inactive
c1cnc(N2CCN(Cc3ccc4c(c3)OCO4)CC2)nc1,Potency,[1],inactive
same,Potency,[2],inactive
same,max response,[3],-13% (inactive)
same,Potency,[5],inactive
same,Potency,[6],inactive
same,Potency,[7],inactive
same,Potency,[8],inactive
same,Potency,[9],inactive
same,Potency,[10],inactive
same,Potency,[11],inactive
same,Potency,[12],inactive
same,Potency,[13],inactive
same,Potency,[14],inactive
same,Potency,[15],inactive
same,Potency,[16],inactive
same,Potency,[17],inactive
CN1CCC(=C2c3ccccc3CC(=O)c3sccc32)CC1,Potency,[1],inactive
same,Potency,[2],inactive
same,max response,[3],-28.2% (inactive)
same,Potency,[4],inactive
same,Potency,[5],inactive
same,Potency,[6],inactive
same,Potency,[7],inactive
same,Potency,[8],inactive
same,Potency,[9],inactive
same,Potency,[12],inactive
same,Potency,[13],inactive
same,Potency,[14],inactive
same,Potency,[15],inactive
same,Potency,[16],inactive
same,Potency,[17],inactive
C=C1CC[C@H]2C[C@@H]1C2(C)C,Potency,[1],inactive
same,Potency,[2],inactive
same,Potency,[19],inactive
same,Potency,[4],inactive
same,Potency,[5],inactive
same,Potency,[6],inactive
same,Potency,[8],inactive
same,Potency,[9],inactive
same,Potency,[10],inactive
same,Potency,[11],inactive
same,Potency,[20],inactive
same,Potency,[12],inactive
same,Potency,[13],inactive
same,Potency,[14],inactive
same,Potency,[15],inactive
same,Potency,[16],inactive
same,Potency,[17],inactive
O=c1cc(-c2ccccc2)oc2ccccc12,Potency,[1],inactive
same,Potency,[18],19.5 µM (active) and 6.88 µM (active)
same,Potency,[19],inactive
same,Potency,[3],11 µM (active) and 14.8 µM (active)
same,Potency,[4],inactive
same,Potency,[5],inactive
same,Potency,[6],inactive
same,Potency,[7],inactive
same,Potency,[8],inactive and 43.6 µM (active)
same,Potency,[9],inactive
same,Potency,[11],inactive
same,Potency,[20],inactive and 48.7 µM (active)
same,Potency,[12],inactive
same,Potency,[13],inactive
same,Potency,[14],17.4 µM (active) and 7.71 µM (active)
same,Potency,[15],17.4 µM (active) and 17.3 µM (active)
same,Potency,[16],inactive
same,Potency,[17],inactive
CCN(CC)CCNC(=O)c1cc(S(C)(=O)=O)ccc1OC,Potency,[1],inactive
same,Potency,[18],inactive
same,Potency,[19],inactive
same,max response,[3],3.02% (inactive)
same,Potency,[5],inactive
same,Potency,[6],inactive
same,Potency,[7],inactive
same,Potency,[8],inactive
same,Potency,[9],inactive
same,Potency,[11],inactive
same,Potency,[20],inactive
same,Potency,[13],inactive
same,Potency,[14],inactive
same,Potency,[15],inactive
same,Potency,[17],inactive
Cc1cnc(NS(=O)(=O)c2ccc(N)cc2)nc1,Potency,[2],inactive
same,Potency,[18],inactive
same,Potency,[4],inactive
same,Potency,[5],inactive
same,Potency,[6],inactive
same,Potency,[7],inactive
same,Potency,[8],inactive
same,Potency,[9],inactive
same,Potency,[10],inactive
same,Potency,[11],inactive
same,Potency,[20],inactive
same,Potency,[12],inactive
same,Potency,[13],inactive
same,Potency,[14],inactive
same,Potency,[15],inactive
same,Potency,[17],inactive
COC(=O)c1cc(C(=O)OC)cc(S(=O)(=O)O)c1,Potency,[2],inactive
same,Potency,[18],inactive
same,max response,[3],-1.13% (inactive)
same,Potency,[4],inactive
same,Potency,[5],inactive
same,Potency,[6],inactive
same,Potency,[7],inactive
same,Potency,[8],inactive
same,Potency,[9],inactive
same,Potency,[10],inactive
same,Potency,[20],inactive
same,Potency,[12],inactive
same,Potency,[13],inactive
same,Potency,[14],inactive
same,Potency,[15],inactive
same,Potency,[17],inactive
Nc1nc2c(ncn2COC(CO)CO)c(=O)[nH]1,Potency,[2],inactive
same,Potency,[4],inactive
same,Potency,[5],inactive
same,Potency,[7],inactive
same,Potency,[8],inactive
same,Potency,[10],inactive
same,Potency,[11],inactive
same,Potency,[20],inactive
same,Potency,[12],inactive
